Assay results as given in PubChem BioAssay AID2417 (National Center for Advancing Translational Sciences (NCATS), 2010).
Hit rate of the full screen: of about 140,000 compounds, about 4,300 (3.1%) were called active. Roughly 21% stayed inconclusive and do not appear here. The sample holds actives, similar compounds and a random draw of the others, so the mix is not that of the screen.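 Rule for the calls: active = readout at or below -70, meaning at least 70% loss of cells showing the perinucleolar compartment, a nuclear body marking cancer cells; inconclusive = readout between -30 and a set limit; inactive = the rest.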

Experiment: High Content Assay for Compounds that inhibit the Assembly of the Perinucleolar Compartment;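 note: plate controls were DMSO wells for no effect and camptothecin positive control wells for full effect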
Conditions: PC3M PTB-GFP, PNC prevalence imaging, 16 h; at 10 µM; stronger effect = lower value
Procedure, shortened: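 Compounds are pinned in duplicate onto adhered PC3M cells stably expressing GFP-tagged PTB and incubated 16 h at 37 C. Cells are then fixed, nuclei stained with Hoechst, and PNC-positive cells counted.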

Row | Compound | activity change (PNC), negative = inhibition
1 | COc1cccc(-n2c(SCC(=O)c3c[nH]c4ccccc34)nc3ccccc3c2=O)c1 | -15.1% (inactive)
2 | Cc1cc(OCCN2CCCC2)cc(C(C)C)c1 | 0% (inactive)
3 | COc1ccc(C(=O)NNC(=S)NC(=O)c2ccccc2[N+](=O)[O-])cc1 | -4% (inactive)
4 | Cc1cccc(N2CCN(C(=O)/C=C/c3ccco3)CC2)c1C | 16.7% (inactive)
5 | O=C(CSCc1ccc(Cl)cc1)N1CCCCC1 | 0.451% (inactive)
6 | O=C(Nc1cccc(Cl)c1)Nc1ccccc1NS(=O)(=O)c1cccs1 | -1.43% (inactive)
7 | CC1CCCN(S(=O)(=O)c2ccc(N(C(=O)c3cnccn3)C(C(=O)NC3CCCCC3)c3cccs3)cc2)C1 (stereo not given) | 13.4% (inactive)
8 | CCc1ccc(NC2Nc3cc(C)nn3S2)cc1 (stereo not given) | 66.7% (inactive)
9 | O=C(CN1CCN(c2ccc(F)cc2)CC1)Nc1cccc(C(F)(F)F)c1 | -19.9% (inactive)
10 | CCOC(=O)c1nn(-c2ccccc2F)c2nc(Nc3ccccc3)cc(=O)n12 | -91% (active)
11 | COc1ccccc1Nc1ncc(C(C)=O)c(C)n1 | 9.62% (inactive)
12 | CN(C)CCNC(=O)Cc1ccc([N+](=O)[O-])cc1 | 15.1% (inactive)
13 | Cc1cc(C)cc(NC(=S)NCCc2c[nH]c3ccccc23)c1 | 22.2% (inactive)
14 | CCNc1ccc(C(=O)OCC(=O)N2c3ccccc3NC(=O)C2(C)C)cc1[N+](=O)[O-] | -112% (active)
15 | Cc1ccc(N(CC(=O)Nc2cccc(N(C)S(C)(=O)=O)c2)S(C)(=O)=O)cc1 | 24.2% (inactive)
16 | O=C(Nc1c2c(nc3ccccc13)CCCC2)c1ccccc1Br | -109% (active)
17 | CCCCN(Cc1ccccc1)C(=O)C1CCN(Cc2sccc2C)CC1 | 30.3% (inactive)
18 | CC(=O)Nc1ccc(NC(=O)C(C)OC(=O)c2ccccc2C(=O)c2ccc(Cl)c([N+](=O)[O-])c2)cc1 (stereo not given) | 14.8% (inactive)
19 | C=CCn1c(SCc2ccc(Cl)c(Cl)c2)nnc1C(CO)NC(=O)c1ccc(OC)cc1 (stereo not given) | -102% (active)
20 | COCCn1c(C)cc(C(=O)CSc2ncnc3sc4c(c23)CCC4)c1C | -100% (active)
21 | CCn1c(C(C)NC(=O)c2ccc(C)cc2)n[nH]c1=S (stereo not given) | 8.92% (inactive)
22 | Cc1ccc(/C(N)=N/OC(=O)COc2ccc(Cl)c(C)c2)cc1 | 48.8% (inactive)
23 | COc1cc(NC(=O)N2CCOCC2)cc(OC)c1 | 29.1% (inactive)
24 | O=C1CC(NNc2ccccc2)C(=O)N1c1cccc(Cl)c1 (stereo not given) | 44.7% (inactive)

Row | Compound | activity change (PNC), negative = inhibition
25 | O=C(Cc1ccccc1)NNC1CC(=O)N(c2ccc(Br)cc2)C1=O (stereo not given) | 6.12% (inactive)
26 | O=[N+]([O-])c1ccc(N2CCNCC2)cc1NCc1cccnc1 | 59.2% (inactive)
27 | COc1ccc(-c2csc(NC(=O)COC(=O)c3ccc(Br)o3)n2)cc1 | -8.03% (inactive)
28 | C/C=C/c1ccc(OCCOc2ccc(C=O)cc2OC)c(OC)c1 | -108% (active)
29 | COc1ccccc1N1CCN(C(=O)c2ccc(S(=O)(=O)N3CCCCC3)cc2)CC1 | 48.1% (inactive)
30 | Cc1cc(C)cc(NC(=S)NCCCN2CCOCC2)c1 | 26.5% (inactive)
31 | CCCCCOc1ccc(/C=C/C(=O)NCCc2nc3ccccc3[nH]2)cc1OC | 37% (inactive)
32 | Cc1ccsc1C(=O)N/N=C/c1ccc([N+](=O)[O-])cc1 | -4.41% (inactive)
33 | Cc1cc2oc(C(=O)Nc3c(C)n(C)n(-c4ccccc4)c3=O)c(C)c2cc1Cl | 2.22% (inactive)
34 | O=C(COc1ccccc1)NCc1ccc2c(c1)OCO2 | 24% (inactive)
35 | CCn1c(=N)n(CC(=O)c2cccc(OC)c2)c2ccccc21 | -117% (active)
36 | Nc1ccc(C(=O)OCC(=O)NC2CCCc3ccccc32)cc1[N+](=O)[O-] (stereo not given) | -26.5% (inactive)
37 | CCCCNc1nc2c(c(=O)[nH]c(=O)n2C)n1CCOc1ccccc1 | 44.9% (inactive)
38 | Cc1cc(C(=O)COc2ccccc2[N+](=O)[O-])c(C)n1-c1cccc(S(=O)(=O)N2CCOCC2)c1 | 101% (inactive)
39 | CCOC(=O)c1c(NC(=O)CCl)sc(C(=O)N(CC)CC)c1C | 4.89% (inactive)
40 | CCOC(=O)Cc1csc(SCC(=O)NC(C)C23CC4CC(CC(C4)C2)C3)n1 (stereo not given) | 20% (inactive)
41 | CC(=O)Nc1ccc(C(=O)OCC(=O)Nc2ccc([N+](=O)[O-])cc2C(F)(F)F)cc1 | -8.91% (inactive)
42 | CNC(=S)N/N=C/c1ccc(OCc2ccccc2)c(Br)c1 | 23.4% (inactive)
43 | O=C(O)c1cccc(N=NN2CCCCCC2)c1 | 12.1% (inactive)
44 | O=C(CSc1ccccn1)Nc1nc2c(ccc3ccccc32)s1 | 41.9% (inactive)
45 | N#Cc1c(NC(=O)CCCN2C(=O)c3ccccc3C2=O)oc(-c2ccccc2)c1-c1ccccc1 | -11.2% (inactive)
46 | O=C(O)CC(c1ccccc1)n1cnnn1 (stereo not given) | 2.72% (inactive)
47 | O=C(NN1C(=O)C2C3C=CC(O3)C2C1=O)c1ccncc1 (stereo not given) | 36% (inactive)
48 | Cc1[nH]c2ccccc2c1/C=N\NC(=O)Cn1nnc(-c2ccccc2)n1 | 40.3% (inactive)

Row | Compound | activity change (PNC), negative = inhibition
49 | CCCNC(=O)c1ccccc1NC(=O)CSCc1ccc(OC)cc1 | -26.5% (inactive)
50 | O=C(CCN1C(=O)C2C3C=CC(C3)C2C1=O)Nc1ccccc1F (stereo not given) | 25% (inactive)
51 | CCOC(=O)C(NC(=O)CC(C)C)(Nc1sc2c(c1C(N)=O)CCCC2)C(F)(F)F (stereo not given) | 0.0946% (inactive)
52 | O=C(c1ccc2c(c1)OCO2)N1CCNc2ccccc2C1 | -29.9% (inactive)
53 | COc1ccc(-c2ccnc(SCC(=O)N3CCOCC3)n2)cc1 | -100% (active)
54 | CC(C)(C)c1cc(CN2CCN(CCC#N)CC2)cc(C(C)(C)C)c1O | -122% (active)
55 | Cc1ccccc1C(OCCN(C)C)C1CCCCC1 (stereo not given) | -5.25% (inactive)
56 | CC(=O)Nc1ccc(S(=O)(=O)N2CCN(c3ccc([N+](=O)[O-])c(NCCN4CCOCC4)c3)CC2)cc1 | -13.1% (inactive)
57 | Cc1ccc2c(c1)C1CN(C)CCC1N2C(=O)c1ccccc1NS(=O)(=O)c1ccc(F)cc1C (stereo not given) | -99.6% (active)
58 | COC(=O)c1cn(-c2ccccc2)nc1-c1cccnc1 | -22.9% (inactive)
59 | N#CCCN1CCN(S(=O)(=O)c2ccc(S(=O)(=O)NC3CC3)cc2)CC1 | -11.6% (inactive)
60 | COCCn1c(=S)[nH]c2cc(C(=O)NCCc3ccc(OC)c(OC)c3)ccc2c1=O | 26.1% (inactive)
61 | CCCCCC(=O)Nc1ccc(S(=O)(=O)Nc2ccc(Cl)nn2)cc1 | 31.2% (inactive)
62 | CC(C)Oc1ccc(CC(=O)NNC(=S)Nc2ccc(Br)cc2)cc1 | -113% (active)
63 | COC1=CCC2([N+](=O)[O-])CN(CC(=O)O)CC1([N+](=O)[O-])C2 (stereo not given) | 6.59% (inactive)
64 | COc1cc(OC)cc(-c2nc3ccccc3c(=O)n2NC(=O)c2cccnc2Cl)c1 | -30% (inactive)
65 | Clc1ccc(CSc2nnc(/C=C/c3ccccc3)o2)c(Cl)c1 | -87.5% (active)
66 | N#CC1=C(SCc2ccccc2)NC(=O)C(C#N)C12CCCC2 (stereo not given) | 9.75% (inactive)
67 | COC(=O)c1sccc1NC(=O)c1cc(OC)c(OC)c(OC)c1 | 81.2% (inactive)
68 | COc1ccc2nc(NC(=O)[C@@H]3CCCN3C(=O)c3cccs3)sc2c1 | 34.3% (inactive)
69 | Cc1ccc(S(=O)(=O)NCC(=O)N2CCN(c3ccccn3)CC2)cc1 | -10% (inactive)
70 | CN(CC(=O)Nc1ccc(N2CCOCC2)cc1)CC(=O)Nc1ccccc1[N+](=O)[O-] | -100% (active)
71 | CC(C)CNC(=S)NNC(=O)c1nn(C)cc1Cl | -100% (active)
72 | COc1ccc(CC(=O)Nc2ccc(C(=O)NC(C)(C)C)cc2)cc1 | -85% (active)

Row | Compound | activity change (PNC), negative = inhibition
73 | Cc1cc(=O)n2nc(N3CCCC(C(=O)NCCC4=CCCCC4)C3)sc2n1 (stereo not given) | 6.76% (inactive)
74 | OC(COc1ccc2ccccc2c1)CN1CCOCC1 (stereo not given) | 13% (inactive)
75 | C/C(CC(=O)Nc1ccc(Cl)cc1)=N\NC(=O)C(=O)NCCO | -81.9% (active)
76 | COc1ccc(/C(N)=N/OC(=O)CCCc2ccccc2)cc1 | -16.1% (inactive)
77 | O=C(Nn1c(-c2ccc(Cl)cc2)nc2ccccc2c1=O)c1cccnc1Cl | 8.85% (inactive)
78 | CC(=O)Nc1ccc(/C(C)=N/NC(=O)CN(c2ccccc2Br)S(C)(=O)=O)cc1 | -2.45% (inactive)
79 | CCCCC(=O)Nc1ccc(C(=O)NCCCn2ccnc2)cc1 | 40.1% (inactive)
80 | Cc1cccc(C(=O)OCC(=O)Nc2sc3c(c2C#N)CCC3)c1 | 5.52% (inactive)
81 | COc1ccc(C(=O)Nc2ccc(CN3CCOCC3)cc2)cc1 | -12.7% (inactive)
82 | O=C(COC(=O)/C=C/c1nc2ccccc2s1)Nc1ccccc1Oc1ccccc1 | -108% (active)
83 | Cc1nc(CNS(=O)(=O)c2cccnc2)cs1 | 14.3% (inactive)
84 | c1ccc(-c2nnc(SCc3nc4ccccc4[nH]3)o2)cc1 | 25.5% (inactive)
85 | O=C(Cc1ccccc1)NNS(=O)(=O)c1ccc([N+](=O)[O-])cc1 | 3.03% (inactive)
86 | CCOc1ccc2nc(C(=O)N3CCCC(C)C3)sc2c1 (stereo not given) | 6.06% (inactive)
87 | Cc1cc(NC(=O)c2cccc(N3C(=O)CCC3=O)c2)no1 | -7.91% (inactive)
88 | Cc1occc1C(=O)NNC(=S)NCC(C)C | -25.7% (inactive)
89 | c1ccc2[nH]c(NCCN3CCOCC3)nc2c1 | -1.68% (inactive)
90 | Cc1cc(C(=O)N/N=C/c2cc([N+](=O)[O-])cc(C)c2O)n[nH]1 | -128% (active)
91 | O=C(N/N=C/c1cc([N+](=O)[O-])ccc1O)/C(=C\c1cccs1)NC(=O)c1ccccc1 | 25.3% (inactive)
92 | CCCOc1ccc(NC(=O)C2OC3OC(C)(C)OC3C3OC(C)(C)OC23)cc1 (stereo not given) | 10.2% (inactive)
93 | O=C(COC(=O)/C=C/c1cccc(Cl)c1)NCCc1ccccc1 | -23.6% (inactive)
94 | Cc1ccc(Cl)cc1N1CCN(C(=O)c2cccc3c(=O)c(C)c(-c4ccccc4)oc23)CC1 | 2.98% (inactive)
95 | CCOc1ccc2nc(NC(=O)c3cc([N+](=O)[O-])ccc3N3CCOCC3)sc2c1 | -84.5% (active)
